The results in this text go back to the supplement of paper PMC3545927.

In the assay the target is furin, P09958. In words: furin cleavage Z-score vs untreated control; higher = more cleavage, active = 3.5 or more, inactive = 1 or less, 8 variable residues between constant flanks. Put shortly: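 Cleavage by purified furin was measured on 8-mer peptides fused to a cDNA oligonucleotide and held on magnetic beads by their N-terminus. Reactions (0.01 ml, 1:10 enzyme:substrate) ran 7.5, 15 or 30 min in 50 mM HEPES pH 7.5 with CaCl2 and NaCl. Released DNA was adapter-tagged by PCR and sequenced, with read counts giving abundance. Log counts versus furin-free reactions were lowess-adjusted and scaled by median absolute deviation to give the cleavage Z-score.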
Sequence of furin, P09958 (P09958 whole entry, the tested form may be a part): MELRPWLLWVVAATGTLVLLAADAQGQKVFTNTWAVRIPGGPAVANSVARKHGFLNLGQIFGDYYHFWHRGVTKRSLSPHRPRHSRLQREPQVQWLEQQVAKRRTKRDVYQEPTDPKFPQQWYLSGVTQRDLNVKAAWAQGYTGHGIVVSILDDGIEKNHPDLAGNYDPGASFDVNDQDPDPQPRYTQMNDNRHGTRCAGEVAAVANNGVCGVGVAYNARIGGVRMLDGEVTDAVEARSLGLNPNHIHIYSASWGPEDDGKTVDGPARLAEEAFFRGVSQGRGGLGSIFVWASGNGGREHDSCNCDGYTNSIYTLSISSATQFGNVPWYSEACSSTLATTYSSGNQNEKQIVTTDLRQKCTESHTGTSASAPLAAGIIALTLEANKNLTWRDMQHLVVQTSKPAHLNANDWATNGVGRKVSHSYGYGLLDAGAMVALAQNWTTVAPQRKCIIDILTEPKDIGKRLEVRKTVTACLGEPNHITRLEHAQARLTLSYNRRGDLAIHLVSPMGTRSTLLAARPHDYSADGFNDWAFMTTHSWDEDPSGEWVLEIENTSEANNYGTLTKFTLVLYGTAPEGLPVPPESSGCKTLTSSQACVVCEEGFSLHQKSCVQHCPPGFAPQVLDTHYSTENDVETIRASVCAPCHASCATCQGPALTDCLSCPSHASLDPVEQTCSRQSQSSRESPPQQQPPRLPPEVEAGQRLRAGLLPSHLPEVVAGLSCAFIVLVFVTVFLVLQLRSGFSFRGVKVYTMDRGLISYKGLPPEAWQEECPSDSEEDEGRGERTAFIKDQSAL

The other results are listed elsewhere or left out. The true hit rate is not given.

As to CAENVTSTWVAGNASASA [HC2181], the “furin cleavage Z-score” value is, setting by setting: (7.5 min) 0.856 (inactive); (15 min) -1.06 (inactive); (30 min) 0.371 (inactive).

CAPGGGQIVGAGNASASA [HC173]: the “furin cleavage Z-score” value is, setting by setting: (7.5 min) -0.67 (inactive); (15 min) -2.32 (inactive); (30 min) 0.322 (inactive).

Take CAVVVTSTWVAGNASASA [HC2150]: the “furin cleavage Z-score” value is, setting by setting: (7.5 min) -0.0276 (inactive); (15 min) -0.308 (inactive); (30 min) -1.74 (inactive).

For CAEVVTSLWVAGNASASA [HC2205], the “furin cleavage Z-score” value by setting is: (7.5 min) 0.73 (inactive); (15 min) -1.3 (inactive); (30 min) -0.955 (inactive).

Take CAACTTPCSGAGNASASA [HC1943]: the “furin cleavage Z-score” value was -1.45 (inactive) (7.5 min), -0.341 (inactive) (15 min) and -0.2 (inactive) (30 min).

For the sequence CASTPCSAMLAGNASASA [HC2546], the “furin cleavage Z-score” value is 1.06 (7.5 min), 0.507 (inactive) (15 min) and -0.199 (inactive) (30 min).

As for CARRRRLLIKAGNASASA [FS-2597], the “furin cleavage Z-score” value is -0.832 (inactive) (7.5 min), -0.657 (inactive) (15 min) and -0.82 (inactive) (30 min).

On to CARRRRAAATAGNASASA [FS-2784], for which the “furin cleavage Z-score” value reads like this: (7.5 min) 8.16 (active); (15 min) 6.75 (active); (30 min) 5.42 (active).

Regarding CARSRRVQCHAGNASASA [FS-2091], the “furin cleavage Z-score” value (7.5 min) was -0.135 (inactive), the “furin cleavage Z-score” value (15 min) was -0.538 (inactive) and the “furin cleavage Z-score” value (30 min) was -0.773 (inactive).

In the case of CARSTRFAATAGNASASA [FS-2188], the “furin cleavage Z-score” value by setting is: (7.5 min) -0.54 (inactive); (15 min) -0.334 (inactive); (30 min) 1.52.

For the sequence CARRRRHTFKAGNASASA [FS-2374], the “furin cleavage Z-score” value was 6.02 (active) (7.5 min), 8.84 (active) (15 min) and 8.36 (active) (30 min).

As for CARHHRAAATAGNASASA [FS-2142], the “furin cleavage Z-score” value (7.5 min) is -0.187 (inactive), the “furin cleavage Z-score” value (15 min) was 1.63 and the “furin cleavage Z-score” value (30 min) was determined as 1.18.

Consider CARSRRHSPHAGNASASA [FS-2462], for which the “furin cleavage Z-score” value (7.5 min) is 9.64 (active), the “furin cleavage Z-score” value (15 min) was 10.4 (active) and the “furin cleavage Z-score” value (30 min) is 9.06 (active).

Regarding CAVVCCSMSCAGNASASA [HC2100], the “furin cleavage Z-score” value was -1.04 (inactive) (7.5 min), -1.97 (inactive) (15 min) and -0.294 (inactive) (30 min).

For the sequence CAKSPRRTRSAGNASASA [FS-1351], the “furin cleavage Z-score” value reads like this: (7.5 min) 5.21 (active); (15 min) 4.36 (active); (30 min) 2.84.

On to CANDARRTRSAGNASASA [FS-693], for which the “furin cleavage Z-score” value by setting is: (7.5 min) 6.7 (active); (15 min) 7.77 (active); (30 min) 7.39 (active).

CAESTTPCSGAGNASASA [HC1977]: the “furin cleavage Z-score” value runs as follows: (7.5 min) -0.591 (inactive); (15 min) 0.488 (inactive); (30 min) -0.368 (inactive).

On to CAGTTDRSGAAGNASASA [HC419], for which the “furin cleavage Z-score” value (7.5 min) was determined as 1, the “furin cleavage Z-score” value (15 min) stood at 2.15 and the “furin cleavage Z-score” value (30 min) was -0.141 (inactive).

Turning to CALPYIEQGMAGNASASA [HC1018], the “furin cleavage Z-score” value (7.5 min) was -0.393 (inactive), the “furin cleavage Z-score” value (15 min) is -0.653 (inactive) and the “furin cleavage Z-score” value (30 min) was determined as 2.95.

Consider CALRSRWGRSAGNASASA [FS-1370], for which the “furin cleavage Z-score” value runs as follows: (7.5 min) 6.03 (active); (15 min) 5.71 (active); (30 min) 6.06 (active).

Regarding CAEQGRQGRSAGNASASA [FS-416], the “furin cleavage Z-score” value by setting is: (7.5 min) -1.07 (inactive); (15 min) -0.0349 (inactive); (30 min) 0.708 (inactive).

For the sequence CAQRERSGRSAGNASASA [FS-1057], the “furin cleavage Z-score” value was 4.28 (active) (7.5 min), 6.49 (active) (15 min) and 6.16 (active) (30 min).

With CALRSRSGRSAGNASASA [FS-57], the “furin cleavage Z-score” value was 4.75 (active) (7.5 min), 5.58 (active) (15 min) and 4.32 (active) (30 min).

Turning to CAQQHRQGRSAGNASASA [FS-1391], the “furin cleavage Z-score” value (7.5 min) is 6.09 (active), the “furin cleavage Z-score” value (15 min) is 6.71 (active) and the “furin cleavage Z-score” value (30 min) is 6.63 (active).

CALRLRKGRSAGNASASA [FS-613]: the “furin cleavage Z-score” value was 2.52 (7.5 min), 2.83 (15 min) and 0.738 (inactive) (30 min).

Regarding CAQDPRSGRSAGNASASA [FS-846], the “furin cleavage Z-score” value runs as follows: (7.5 min) 0.797 (inactive); (15 min) -0.812 (inactive); (30 min) -0.37 (inactive).

CATNSRGENCAGNASASA [HC1504]: the “furin cleavage Z-score” value is, setting by setting: (7.5 min) 0.0549 (inactive); (15 min) 0.267 (inactive); (30 min) 0.425 (inactive).

Regarding CATTPCSGSAAGNASASA [HC1923], the “furin cleavage Z-score” value (7.5 min) is 0.77 (inactive), the “furin cleavage Z-score” value (15 min) was -1.08 (inactive) and the “furin cleavage Z-score” value (30 min) is -0.465 (inactive).
